# Compound activity from PubChem BioAssay.
# HP1b chromo inh – HP1-beta chromodomain-methylated histone interaction inhibition | 390,000 compounds, 0.56% hits | P83916 | Potency, µM (series often up to 114 µM), for inactives: at the highest dose activity change, negative = inhibition, usual class: inhibitors | AlphaScreen HP1-beta / biotin-H3K9me3 peptide binding; also: nearly all actives have a fitted effect of over 70% in size
#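 AlphaScreen: HP1-beta (50 nM) preformed 30 min with biotin-H3(1-18)K9me3 peptide (50 nM) in PBS pH 7.4, 0.01% Tween-20. Compound added for 30 min at RT, then streptavidin donor/nickel chelate acceptor beads (10 ug/mL) for 30 min.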
# BAZ2B block – blocks human BAZ2B; Q9UIF8; AlphaScreen BAZ2B-H3K14Ac peptide displacement; Potency, µM (doses to about 114 µM), for the others: top-dose activity change, negative = inhibition, usual class: inhibitors; 360,000 compounds, 4.4% hits; also: % is scaled to controls: 0 for no effect and ±100 for the full control effect; nearly all actives have a fitted effect of over 60% in size
#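 BAZ2B 50 nM plus b-H3(5-23)K14Ac 50 nM, PBS pH 7.4/0.01% Tween-20, 30 min RT; compound added (max 110 uM), 30 min RT; streptavidin donor/Ni-chelate acceptor beads 10 ug/mL final, 20 min dark; AlphaScreen read.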
# Sfp PPTase inh – inhibitors of Bacillus subtilis Sfp phosphopantetheinyl transferase; Q9F4F7; Biochemical Sfp PPTase activity, qHTS; Potency, µM, for the others: largest response in the series, negative = inhibition, usual class: inhibitors; 310,000 compounds, 3.5% hits;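 also: the enzyme is Sfp with the accession as filed and its product quenches rhodamine fluorescence; 0% = enzyme reaction without inhibitor and -100% = no enzyme wells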
#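 After 15 min at room temperature with compound, 15 nM Sfp received 5 uM rhodamine-CoA plus 12.5 uM BHQ-2-ybbR (50 mM Hepes pH 7.6, 10 mM MgCl2). Rate came from the fluorescence difference over 30 min, ex 525/em 598 nm.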
# G9a block – blocks human histone lysine methyltransferase G9a; AID 504332; Potency, µM (highest dose often 102 µM), without a hit: top-dose activity, negative = inhibition, most hits filed as inhibitors; 350,000 compounds, 8.8% hits; G9a H3K9 monomethylation, AlphaScreen, 2 h; Q96KQ7; also: % is scaled to controls: 0 for no effect and ±100 for the full control effect; nearly all actives have a fitted effect of over 75% in size
#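 Compounds were preincubated with 20 nM G9a for 15 min, after which biotinylated H3K9 peptide (500 nM) and SAM (20 uM) started a 2 h room-temperature reaction. Monomethylated product was quantified by antibody-based AlphaScreen chemiluminescence.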
# L3MBTL1 block – inhibitors of human L3MBTL1. Q9Y468. AlphaScreen L3MBTL1–H3K9me1 peptide binding. Potency, µM (highest dose often 57.1 µM), without a hit: top-dose activity, negative = inhibition, usual class: inhibitors. 230,000 compounds, 0.66% hits. AID 485360; also: % is scaled to controls: 0 for no effect and ±100 for the full control effect; nearly all actives have a fitted effect of over 60% in size
# Target sequence (Q9Y468 whole entry, looked up): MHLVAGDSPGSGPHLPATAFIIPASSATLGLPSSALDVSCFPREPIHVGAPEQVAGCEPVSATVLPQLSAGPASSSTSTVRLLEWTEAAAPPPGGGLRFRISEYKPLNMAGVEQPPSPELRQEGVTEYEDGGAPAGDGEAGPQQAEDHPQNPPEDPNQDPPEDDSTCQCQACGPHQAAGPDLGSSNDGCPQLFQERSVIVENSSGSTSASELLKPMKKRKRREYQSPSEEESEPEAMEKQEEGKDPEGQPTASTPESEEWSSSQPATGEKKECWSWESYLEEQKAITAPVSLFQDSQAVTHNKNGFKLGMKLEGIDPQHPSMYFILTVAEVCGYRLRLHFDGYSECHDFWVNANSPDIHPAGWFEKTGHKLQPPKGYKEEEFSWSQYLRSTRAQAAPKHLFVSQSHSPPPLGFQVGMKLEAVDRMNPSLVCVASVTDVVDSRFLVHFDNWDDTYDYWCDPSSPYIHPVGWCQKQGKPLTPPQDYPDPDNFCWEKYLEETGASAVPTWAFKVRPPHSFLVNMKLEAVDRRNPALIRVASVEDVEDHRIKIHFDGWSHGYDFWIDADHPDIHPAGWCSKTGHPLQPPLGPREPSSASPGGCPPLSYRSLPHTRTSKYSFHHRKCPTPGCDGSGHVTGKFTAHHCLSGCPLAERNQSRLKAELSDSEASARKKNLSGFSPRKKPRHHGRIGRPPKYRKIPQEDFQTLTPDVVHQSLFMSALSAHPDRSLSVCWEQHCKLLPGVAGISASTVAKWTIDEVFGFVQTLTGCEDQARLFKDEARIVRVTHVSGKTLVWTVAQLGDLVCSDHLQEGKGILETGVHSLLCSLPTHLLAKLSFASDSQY
#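 L3MBTL1 (50 nM) pre-complexed 30 min with biotinylated H3(1-15)K9me1 peptide (75 nM), then compounds added for 30 min at room temperature; AlphaScreen streptavidin donor/nickel chelate acceptor beads (10 ug/mL final) read after 30 min dark incubation.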
# JMJD2A Tudor – JMJD2A Tudor domain (human) inhibition; Potency, µM (doses to about 114 µM), inactives show top-dose activity change, negative = inhibition, actives largely listed as inhibitors; O75164; AID 504339; AlphaScreen JMJD2A-Tudor / H3K4me3 peptide binding; 390,000 compounds, 4.4% hits; also: % is scaled to controls: 0 for no effect and ±100 for the full control effect; nearly all actives have a fitted effect of over 50% in size
# Starred values were filed as active, the others as inactive; ? = inconclusive; / = no result shown; [ ] = dose if it differs, or a comment. Shown are actives, neighbours in structure and some others; about 12% of the full set was active somewhere. Calls follow the shape of the dose curve; as a rule, active = well fitted curve in the direction sought with a large enough effect; inconclusive = small, poorly fitted or top-dose-only effect, or another doubt; inactive = no such curve, though single readings can be large; an effect the other way counts as inactive or inconclusive. Potency is read from the fitted curve at half-maximal effect.
SMILES,HP1b chromo inh,BAZ2B block,Sfp PPTase inh,G9a block,L3MBTL1 block,JMJD2A Tudor
O=P(/C(=N/O)N1CCOCC1)(N1CCOCC1)N1CCOCC1,27%,-6%,-4%,14µM*,-2%,-3%
O=C(/C=C/c1ccccc1)NC(NC(=S)Nc1cccc2cccnc12)C(Cl)(Cl)Cl (centres undefined),/,/,23%,14µM*,/,/
CC1C(=O)OC2O[C@]3(C)CC[C@H]4C(C)CCC1[C@]24OO3 (some centres undefined),/,/,-13%,6%[2.33 µM],/,/
O=C(O)COc1ccccc1,47%,?,-3%,1%[0.501 µM],1%,-2%
CC(=O)NCCc1c[nH]c2ccccc12,25%,?,21%,2%[59 µM],/,-5%
O=C1CC(=O)N(c2cccc(C(F)(F)F)c2)C(=O)N1,15%,3%,-20%,21%,/,-12%
C1CCc2nnnn2CC1,/,/,-2%,20%[59 µM],/,/
CCN1C(=O)NC(=O)/C(=C/c2cc(C)n(-c3sc(C)c(C)c3C#N)c2C)C1=O,?,-16%,16µM*,-33%[59 µM],-5%,?
C=CCn1c(=O)c(C=Nc2cccc([N+](=O)[O-])c2)c(O)n(CCCC)c1=O,-11%,-36%[57.1 µM],-15%,71µM*,-13%,?
CC(C)COc1ccc(Cc2c(O)[nH]c(=S)[nH]c2=O)cc1,?,3%,?,22%[0.501 µM],-1%[2.29 µM],-18%
CC[C@H](C)[C@H](NC(=O)[C@@H]1CCCN1C(=O)[C@H](CCC(=O)O)NC(=O)[C@@H](NC(=O)[C@H](Cc1ccccc1)NC(=O)[C@@H]1CCCN1C(=O)[C@@H](N)Cc1ccc(O)cc1)C(C)C)C(=O)O,/,/,17%,36%[59 µM],/,/
NCCCNCCSP(=O)(O)O,/,/,9%,-6%[12.7 µM],/,/
Cc1ccc(NC(=O)COC(=O)CCc2c[nH]c3ccccc23)cc1[N+](=O)[O-],-23%,?,?,40µM*,-25%,?
CC1N(C)c2cc(NC(=O)c3ccco3)c(P(=O)(Nc3ccc([N+](=O)[O-])cc3)N3CCOCC3)cc2C1(C)C (centres undefined),?,?,13%,50µM*,/,?
COP(=O)(OC)[C@@H](O)C(Cl)(Cl)Cl,/,/,20%,31%[21.5 µM],/,/
COc1cccc(-n2c(/C=C/c3ccc(O)c(O)c3)nc3ccccc3c2=O)c1,-17%,?,-10%,45µM*,-7%,?
O=C1NC(=S)NC(=O)C1C/C=C/c1ccccc1,-22%,1%,45µM*,7.9µM*,/,79µM*
Clc1cncc(N2CCNCC2)n1,/,/,-10%,19%[59 µM],/,/
COc1ccc2[nH]c(C)c(CCNCc3cccnc3)c2c1,?,20µM*,/,?,-11%,7.1µM*
CCOc1cccc(CNCCc2c(C)[nH]c3ccc(OC(F)(F)F)cc23)c1O,?,35µM*,?,10µM*,/,40µM*
O=C1NC(=S)NC(=O)C1Cc1ccccc1,?,/,/,/,/,89µM*
COc1cccc(NC(=O)Cn2cc(C(=O)c3ccccc3)c3ccccc32)c1,16%,-17%,/,-11%[59 µM],/,-26%
CC(=O)O[C@H]1C(=O)[C@@]2(C)C([C@H](OC(=O)c3ccccc3)[C@]3(O)C[C@H](OC(=O)[C@H](O)[C@@H](NC(=O)c4ccccc4)c4ccccc4)C(C)=C1C3(C)C)[C@]1(OC(C)=O)CO[C@@H]1C[C@@H]2OC(=O)[C@H](C)NC(=O)c1ccc(-c2c3ccc(=O)cc-3oc3cc(O)ccc23)c(C(=O)O)c1 (some centres undefined),/,/,-1%,53%[12.7 µM],/,/
CN(C)c1ccc(CN2CC=C(c3ccc(F)cc3)CC2)cc1,-38%,50µM*,-13%,?,-16%,50µM*
C[C@@H]1Cc2c(Cl)cc(C(=O)N[C@@H](Cc3ccccc3)C(=O)O)c(O)c2C(=O)O1,/,/,2%,3%[59 µM],/,/
SMILES,HP1b chromo inh,BAZ2B block,Sfp PPTase inh,G9a block,L3MBTL1 block,JMJD2A Tudor
O=C1CC(=O)N(c2cccc(Br)c2)C(=O)N1,5%,-23%,-7%,56µM*,/,?
Cc1ccccc1C1=NCC(=O)N(CC(=O)NCc2ccco2)c2sc3c(c21)CCCC3,-16%,-34%,50µM*,-16%[12.7 µM],?,89µM*
Cc1ccc2[nH]c3c(c2c1)CN(C(=O)CN1C[C@H]2C[C@@H](C1)c1cccc(=O)n1C2)CC3,58%,-27%,8%,50µM*,2%,-25%
CCCCCCCCCCCCCCCCOC[C@@H](COP(=O)([O-])OCC[N+](C)(C)C)OC(C)=O,/,/,-30%,3%[59 µM],/,/
Cc1ccc2occ(CN3CC4CC(C3)c3cccc(=O)n3C4)c(=O)c2c1 (centres undefined),16%,11%,2%,10%,2%,1%
O=C1NC(=O)N(Cc2ccccc2)C(=O)C1Cc1ccccc1 (centres undefined),33%,/,/,/,/,-16%
Cc1cc(Cc2c(O)[nH]c(=S)[nH]c2=O)ccc1OC(C)C,?,-21%,56µM*,8.9µM*,-1%,89µM*
COc1ccc(-n2c(/C=C/c3ccc(O)c(OC)c3)nc3ccccc3c2=O)cc1,78%,-13%,1%,/,7%,-6%
CC[C@@]1(O)C(=O)OCc2c1cc1n(c2=O)Cc2cc3c(O)cccc3nc2-1,/,/,?,2.5µM*,/,/
Cc1cc(/C=C2\C(=O)NC(=O)N(c3ccc(Br)cc3)C2=O)c(C)n1-c1cc(C(=O)O)cc(C(=O)O)c1,?,56µM*,-2%,20µM*,/,22µM*
CCn1nc(-c2cccs2)nc2c(=O)n(C)c(=O)nc1-2,29%,-12%,-5%,18µM*,?,-9%
COc1cc2c(cc1OC)C1C(=O)c3ccc4c(c3OC1CO2)CC(C(C)C)O4 (centres undefined),-28%[57 µM],/,/,/,/,45µM*
C=C[C@H](Cc1ccccc1)N(Cc1ccccc1)S(=O)(=O)N(Cc1ccccc1)[C@H](C=C)Cc1ccccc1,72%,/,/,/,12%,14%
Cn1c(O)c(/C=C2\N=c3ccccc3=C2CCNC(=S)NC2CC2)c(=O)n(C)c1=O,11%,?,32µM*,-116%[59 µM],-15%,-13%
C=C1Nc2ccccc2C(=O)N1c1ccccc1C,/,/,10%,-8%[12.7 µM],/,/
CC(C)[C@H](NC(=O)[C@H](CCC(=O)O)NC(=O)[C@H](Cc1ccccc1)NC(=O)[C@H](C)NC(=O)[C@@H](N)Cc1ccc(O)cc1)C(=O)N[C@H](C(=O)NCC(N)=O)C(C)C,/,/,-24%,27%[59 µM],/,/
COc1ccc(NC(=O)CCc2nc(C3=CCN(Cc4cccc(Cl)c4)CC3)no2)c(OC)c1,1%[57 µM],?,/,?,/,?
CC1=C(O)C(=O)C=C2C1=CC=C1[C@]2(C)CC[C@@]2(C)C3C[C@](C)(C(=O)O)CC[C@@]3(C)CC[C@@]12C (some centres undefined),/,/,-99%,?,/,/
COc1ccc(NC(=O)CCc2nc(C3=CCN(Cc4cccc(Cl)c4)CC3)no2)cc1OC,-5%[57 µM],50µM*,/,28µM*,/,56µM*
O=C1NC(=S)N(c2ccccc2)C(=O)C1C(c1ccncc1)C1C(=O)NC(=S)N(c2ccccc2)C1=O (centres undefined),29%,-28%,?,45µM*,5%,-25%
COc1cccc(NC(=O)c2ccc[n+](C)c2)c1,39%,-25%,-1%,40µM*,/,?
CC(=O)C1=C(O)[C@@H]2[C@@H]3c4c[nH]c5cccc(c45)C[C@@H]3C(C)(C)N2C1=O,/,/,-15%,/,/,/
